# Screening data: PubChem, National Center for Advancing Translational Sciences (NCATS)
# HEK293 viab: GF-AFC viability counterscreen for inhibitors of alpha-synuclein gene (SNCA) expression. Potency, µM (top dose mostly 57.1 µM), without a hit: at the top dose activity change, negative = cytotoxicity, hits mostly cytotoxic. HEK-293-SNCA-luc viability, GF-AFC fluorescence, 24 h. actives 0.12% (n = 150,000);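 also: 0% = DMSO-treated cells and -100% = medium-only wells without cells; nearly all actives have a fitted effect of over 30% in size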
#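 HEK-293-SNCA-luc cells (1500/well) plated 24 h, then exposed 24 h to a dilution series; GF-AFC added 30 min at 37C, fluorescence 405/540 nm; normalised to medium-only and DMSO wells, Hill fit.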
# SNCA expr inh: Primary qHTS assay for inhibitors of alpha-synuclein gene (SNCA) expression; HEK-293 SNCA-luciferase knock-in, luminescence, 24 h; Potency, µM (highest dose often 57.2 µM), for inactives: at the top dose activity change, negative = inhibition, usual class: inhibitors; actives 0.17% (n = 140,000); AID 1671194, 2021;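 also: plate controls were DMSO cells for no effect and cell-free wells for full effect; nearly all actives have a fitted effect of over 45% in size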
# HEK293 tox: Cytotoxic Profiling in HEK 293 Cell Line of Diverse Libraries Using Quantitative High-Throughput Screening. actives 6.6% (n = 94,000). Potency, µM (highest dose often 115 µM), for inactives: at the top dose activity change, negative = cytotoxicity, hits mostly inhibitors. HEK 293 viability, ATP luminescence (CellTiter-Glo), 48-72 h. AID 1345083, 2018; also: nearly all actives have a fitted effect of over 60% in size
#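 HEK 293 cells seeded at 250 cells/well were exposed to compound for 48 or 72 hr at 37 degree Celsius. Viability taken as ATP content by CellTiter-Glo luminescence.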
# Luciferase inh: Firefly luciferase inhibition profiling of diverse chemical library using quantitative high-throughput screening; Luciferin 4-monooxygenase (Photinus pyralis), P08659; Potency, µM (series often up to 115 µM), actives largely listed as inhibitors; purified P. pyralis luciferase, luminescence, biochemical; AID 1347043, 2019; actives 2.5% (n = 76,000); also: nearly all actives have a fitted effect of over 65% in size
#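 Luminescence read by CCD imaging after purified firefly luciferase (10nM final) was added to substrate buffer holding 10uM D-luciferin and 10uM ATP, pH 7.5, pre-dosed with compound.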
# NPR1 antag: Natriuretic polypeptide receptor (hNpr1) antagonism - Primary qHTS; Atrial natriuretic peptide receptor 1 (Homo sapiens), P16066; HEK293 hNpr1 GloSensor cGMP, ANP-stimulated luminescence; Potency, µM (top dose mostly 46.3 µM), for inactives: top-dose activity change, negative = inhibition, actives largely listed as inhibitors; actives 1.6% (n = 76,000); AID 1347048, 2019; calls by dose curve; also: nearly all actives have a fitted effect of over 60% in size
#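 Compound pre-incubated 30 min at room temperature on GloSensor-loaded HEK293 cells stably carrying hNpr1 and the pGS-40F cGMP biosensor. Stimulation uses hNppA at 0.1 nM final; luminescence is taken at baseline and 20 min post-agonist.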
# NIH3T3 tox: Cytotoxic Profiling in NIH 3T3 Cell Line of Diverse Libraries Using Quantitative High-Throughput Screening. NIH 3T3 viability, CellTiter-Glo ATP luminescence, 48-72 h. Potency, µM (top dose mostly 96.7 µM), for inactives: at the highest dose activity change, negative = cytotoxicity, hits mostly inhibitors. actives 4.3% (n = 94,000); also: nearly all actives have a fitted effect of over 55% in size
#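 Cytotoxicity was measured by CellTiter-Glo ATP luminescence after 48 or 72 h compound exposure at 37 °C. Mouse NIH 3T3 fibroblasts were seeded at 400 cells/well and dosed by 23 nL pin transfer.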
# Numbers without * were called inactive; i = inactive; u = inconclusive; x = no result given; ! = repeats disagree; [ ] = remark or other dose. An excerpt weighted towards active compounds, which were near 7.4% of everything screened. Unless noted, calls follow the shape of the dose curve; as a rule, active = well fitted curve in the direction sought with a large enough effect; inconclusive = small, poorly fitted or top-dose-only effect, or another doubt; inactive = no such curve, though single readings can be large; an effect the other way counts as inactive or inconclusive. Unless noted, % is scaled to controls: 0 for no effect and ±100 for the full control effect; potency is read from the fitted curve at half-maximal effect.
SMILES,HEK293 viab,SNCA expr inh,HEK293 tox,Luciferase inh,NPR1 antag,NIH3T3 tox
COc1cccc(CN2CCc3c(cc(C(=O)Nc4ccccc4)n3C)C2)c1,3%,184%,45µM*,16µM*,-26%,u
Cc1nn(-c2ccccc2)c2c1C(C1CC1)N(CC1CN(C(=O)C3CC3)C1)C2=O (stereo not given),x,x,u,x,x,10µM*
CC1=C[C@@H](CN2CCC[C@H]2CO)[C@H](C(C)C)C[C@H]1Cc1nnc(-c2cncn2C)o1,-13%[87.6 µM],-14%[87.6 µM],u,i,1%[70.6 µM],100µM*
O=C(NCC(F)F)c1ccc2nnc(-c3ccc(Cl)cc3)n2c1,3%[87.6 µM],11%[87.6 µM],1%[172 µM],x,x,u
CC(C)C[C@@H]1N[C@H](C(=O)NCCN(C)C)Cc2cn(Cc3ccncc3)c3cccc1c23,-30%[87.6 µM],u,40µM*,i,1%[70.6 µM],28µM*
COc1ccc(C(=O)N[C@H]2C[C@@H](Cc3cc(-c4ccccc4)on3)C2(C)C)cc1,u,-22%[87.6 µM],45µM*,u,u,50µM*
CC(C)C(=O)NC1CCN(C(=O)c2ccc(-c3cccs3)cc2)CC1,-6%[12.5 µM],-2%[87.6 µM],71µM*,x,x,u
CN(C)c1cccc(-c2cc3c(cn2)CN(Cc2cccnc2)CCN3)c1,-11%[87.6 µM],-35%[87.6 µM],u,u,-24%[70.6 µM],u
CN(C)CCOCC1(C)COc2ccc(C(=O)Nc3ccc4[nH]ccc4c3)cc2N1 (stereo not given),6%[87.6 µM],u,u,50µM*,2%[70.6 µM],u
O=C(NC1CCN(c2cc(-c3ccc(F)cc3)[nH]n2)C1)c1cccc(F)c1 (stereo not given),2%,-18%,40µM*,i,-15%,u
C[S+](=O)([O-])c1ccc(-c2nccc3c(=O)cc(-c4ccncc4)oc23)cc1,2%[87.6 µM],21%[87.6 µM],u,i,-6%[70.6 µM],32µM*
CC(C)NC(=O)c1cnc2c(c1)N(C(=O)Cc1ccc(C(C)C)cc1)CCC2,-5%[87.6 µM],1%[87.6 µM],u,i,-18%[70.6 µM],u
Cc1ccc(Nc2ccnc(N3CCCC(C(=O)NCCc4ccccc4)C3)n2)cc1 (stereo not given),-9%[12.5 µM],-17%,u,x,x,28µM*
O=C(C1CCCC1)N1CCC2(CC1)CC(=O)N(c1ccccc1)c1ccccc1O2,3%,17%,i,i,8%,i
CC(C)OC(=O)[C@H](C)N[P@](=O)(OC[C@H]1O[C@@H](n2ccc(=O)[nH]c2=O)[C@](C)(F)[C@H]1O)Oc1ccccc1,u,115%,x,x,x,x
c1cc(-c2ccnc3nc(CCC4CCCC4)nn23)ccn1,2%,-16%,-2%,i,-1%,35µM*
Cc1ccc(NC(=O)N2Cc3[nH]cnc3C[C@H]2c2nc(-c3ccc4ccccc4c3)no2)cc1,-28%,101%,u,20µM*,-26%,u
O=C(NCc1ccccc1)c1cn2cc(-c3cccc(C(F)(F)F)c3)sc2n1,-19%,29%,-6%,x,x,-28%
CCOc1ccc(C(=O)NC2CCCN(c3cc(-c4ccc(OC)cc4)[nH]n3)C2)cc1 (stereo not given),-25%,25%,u,u,-3%,-22%
Cc1ccc(CN2CCCC(c3nc(-c4cccnc4)no3)CCNC(=O)CC2)s1 (stereo not given),1%,-3%,89µM*,i,-3%,u
O=C(NCC1Cn2cccc2CN1Cc1ccccc1)c1n[nH]c2ccccc12 (stereo not given),-2%,103%,u,14µM*,-27%,u
CN1C(=O)CCC2(CNC(=O)c3cccc4nccnc34)CCCC=C12 (stereo not given),-18%,31%,79µM*,i,3%,u
CCc1nc(-c2c3n(c(=O)n(CC(=O)Nc4cc(C)ccc4C)c2=O)CCCC3)no1,-4%,-5%,10%,i,-4%,3%
CC(C)N1C(=O)C(CC(=O)NCC2CCN(Cc3cccc(F)c3)CC2)=C2CCCCC21 (stereo not given),-6%,5%,-8%,i,-2%,-4%
CN1CCC(C(=O)N2CCC(n3c(=O)[nH]c4ccccc43)CC2)CC1,10%,-16%,-13%,x,x,-11%
SMILES,HEK293 viab,SNCA expr inh,HEK293 tox,Luciferase inh,NPR1 antag,NIH3T3 tox
Cc1noc(C)c1-c1cc2cc(C(C)C)oc2c(-c2cccc(CO)c2)n1,-29%[87.6 µM],41%[87.6 µM],71µM*,i,-13%[70.6 µM],u
Cc1nn(CCC#N)c(C)c1[C@@H]1C=C[C@@H](NCc2ccc(F)cc2)C1,-5%[87.6 µM],-20%[87.6 µM],-15%[172 µM],i,-3%[70.6 µM],2%[174 µM]
CC(C)(C)c1ccc(C(=O)Nc2ccc(C(O)[C@H]3COCC(=O)N3Cc3ccccn3)cc2)cc1 (stereo not given in full),-29%,3%,u,16µM*,-15%,u
COc1ccc(Nc2ccnc(N3CCCC(C(=O)NC4CCCC4)C3)n2)cc1 (stereo not given),-13%[12.5 µM],-6%,u,x,x,40µM*
c1ccc2c(c1)CCCN2CCCNc1ncncn1,7%,9%,u,i,-2%,u
O=C(c1cc(-c2cccc(C(F)(F)F)c2)c2nncn2n1)N1CCC(c2ccccc2)CC1,6%,4%,25µM*,x,x,u
Nc1ccsc1C(=O)N[C@H](Cc1ccncc1)C1CC(O)C1 (stereo not given in full),-1%,6%,-4%,i,2%,0%
Cc1cccc2c1O[C@H]1[C@H](CO)CN([S+](=O)([O-])Cc3ccccc3)[C@@H]21,x,x,79µM*,x,x,u
CN1C[C@@H](NC(=O)c2ccc(F)cc2)C[C@H]1c1nc(-c2ccc3c(c2)OCO3)no1,-19%[87.6 µM],34%[87.6 µM],79µM*,i,-8%[70.6 µM],u
